The structures appear in SMILES notation. Out of some 360,000 compounds screened, about 2,400 (0.67%) were called active. This is one part of a sample in which actives are shown more often than they occur. Unmarked numbers belong to inactive results. Rule as the data show it: active = enhancement above about 30%; inactive = the rest.

This test deals with Thyrotropin-releasing hormone receptor (Homo sapiens) (UniProt P34981). In words: qHTS for Small Molecule Agonists and Allosteric Enhancers of Human TRH Receptor: Primary Screen for Enhancers. Also: 0% is about no effect. To be noted: TRHR cells, fluo-8 calcium fluorescence, EC20 TRH enhancement; at 2 µM; hits give high values. The procedure, abridged: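 TRHR-expressing cells loaded with fluo-8 calcium dye were read kinetically (ex 480/em 530) during compound addition, then stimulated with an EC20 of TRH (10 nM final). Enhancement of the Gq-mediated intracellular calcium response was scored.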
Thyrotropin-releasing hormone receptor (Homo sapiens), sequence (P34981 whole entry, looked up): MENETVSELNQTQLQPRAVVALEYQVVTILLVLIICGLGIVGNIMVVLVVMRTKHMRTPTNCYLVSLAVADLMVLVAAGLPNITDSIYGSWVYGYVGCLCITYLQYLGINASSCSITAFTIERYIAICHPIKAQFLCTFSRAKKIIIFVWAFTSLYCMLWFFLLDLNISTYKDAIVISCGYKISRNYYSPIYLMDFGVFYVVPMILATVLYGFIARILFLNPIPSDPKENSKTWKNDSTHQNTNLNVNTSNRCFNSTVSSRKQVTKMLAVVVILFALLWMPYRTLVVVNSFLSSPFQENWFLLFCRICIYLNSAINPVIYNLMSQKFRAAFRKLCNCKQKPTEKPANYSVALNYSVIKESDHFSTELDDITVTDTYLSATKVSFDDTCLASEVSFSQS
On the technique in general: qHTS replaces the single test concentration by a dilution series.
In the case of `CCOC(=O)c1ccc(N2C(=O)c3[nH]nc(-c4ccccc4)c3C2c2ccc(C(C)C)cc2)cc1` (centres undefined), the enhancement is 7.37%.
Regarding `Cc1cc(C)c2oc(C(=O)Nc3ccc(S(=O)(=O)N(C)c4ccccc4)cc3)cc(=O)c2c1`, the enhancement is 0.252%.
With `Cc1c(CNC2CCCCC2)c(C(=O)O)c(C)n1Cc1cccc(Cl)c1`, the enhancement was -4.62%.
As to `CCOC(OCC)c1ccc(/C=C\c2nccc(N)n2)cc1`, the enhancement was 30% (active).
Turning to `O=C(NCc1ccccc1Cl)c1cccn1-c1nnc(N2CCCCC2)s1`, the enhancement was -0.339%.
Turning to `COC(=O)c1sc2ncccc2c1-n1c(C)ccc1C`, the enhancement was 4.46%.
Take `COc1cccc(NC(=O)c2csnn2)c1`: the enhancement is 1.76%.
In the case of `COC(=O)c1cc(N2CCNCC2)nc2ccccc12` it was 50.7% (active).
`Cc1cc2nc(-c3ccc(NC(=O)c4cc5ccccc5o4)cc3)oc2cc1C`: the enhancement was -7.25%.
In the case of `CCCOc1ccc(Cc2c(O)nc(SC)[nH]c2=O)cc1C` it was 40.1% (active); in that of `Cc1ccc(CN2CCc3nc(N4CCN(C)CC4)ncc3C2)cc1`, -1.43%.
In the case of `O=C1NC(c2cc3c(cc2Cl)OCO3)Oc2ccccc21` (centres undefined) it was 5.25%.
The value for `O=c1[nH]c2cccnc2n(CCNc2ncc(C(F)(F)F)cc2Cl)c1=O` was 48.4% (active).
As to `O=C(CNC(=O)c1ccc(Cl)c(C(F)(F)F)c1)OC(C(=O)Nc1cc(C(F)(F)F)ccc1Cl)c1ccccc1` (centres undefined), the enhancement is -3.64%.
In the case of `CCN(CC)S(=O)(=O)N1CCC(C(=O)NC(C)CCc2ccccc2)CC1` (centres undefined) it was 5.01%.
The value for `Cc1c(CNC(C)c2ccccc2)c(C(=O)O)c(C)n1Cc1c(F)cccc1Cl` (centres undefined) was 0.16%.
Turning to `Cc1cc(OC(C)C(=O)Nc2sc3c(c2C(N)=O)CCCC3)ccc1Cl` (centres undefined), the enhancement is 34.9% (active).
In the case of `COc1ccc(NC(=O)c2sc3nc(-c4cc5cccc(OC)c5oc4=O)[nH]c(=O)c3c2C)cc1` it was 8.15%.
The value for `Cc1cccnc1CCNC(=O)C1CCC(=O)N(Cc2cccc(F)c2)C1` (centres undefined) was -0.481%; that for `CCn1c(=O)c(=O)n(CC)c2cc(N3CCCCC3)c(NC(=O)c3cccc(F)c3)cc21` was 4.18%.
Regarding `CCC[C@@H]1C[C@@]1(CCC)[C@@H](NC(=O)c1ccccc1)c1ccc(C(=O)OC)cc1`, the enhancement is -1.9%.
The value for `Cc1ccc(Cl)cc1N1CCN(C(=O)C2CCC(CNS(=O)(=O)c3cccs3)CC2)CC1` (centres undefined) was 4.4%.
The value for `COc1ccc(CCNC(=O)C(=O)NCC(c2ccco2)S(=O)(=O)c2cccs2)cc1OC` (centres undefined) was -2.44%.
For the molecule `NS(=O)(=O)c1cccc(NC(=O)CSc2nc3ccccc3n2-c2ccccc2)c1`, the enhancement was 41.7% (active).
The value for `O=C(CNC(=O)c1ccccc1)OC(C(=O)Nc1cc([N+](=O)[O-])ccc1F)c1ccccc1` (centres undefined) was -0.946%.
As for `N/C(=N\OC(=O)c1ccc2c(c1)OCO2)c1ccc(Br)cc1`, the enhancement is -2.97%.
In the case of `COc1ccccc1-c1cc2nc(C)c(CCC(=O)O)c(C)n2n1` it was 5.74%; in that of `CCOC(=O)C1CCN(c2csc3ccc(C)cc3c2=O)CC1`, -6.67%; in that of `COc1ccc(-c2csc(Nc3ccccn3)n2)cc1`, 34.5% (active).
In the case of `Cc1nn(CC(=O)NCCc2ccccc2)c(=O)c2c1sc1ccccc12` it was -4.11%; in that of `O=C(c1ccccn1)c1ncc(C(F)(F)F)cc1Cl`, 1.39%.
With `Cc1ccc(Cl)cc1N1CCN(C(=O)c2cnc3c(-c4ccc(F)cc4)c(C)nn3c2C)CC1`, the enhancement was -2.73%.
As for `COc1ccccc1N1CCN(c2ccc(=O)n(CC(=O)NCc3ccc(OC(C)C)cc3)n2)CC1`, the enhancement was 2.06%.
In the case of `Cc1ccc(S(=O)(=O)N2CCC(N3CCCCCC3)CC2)cc1` it was 26.1%; in that of `CCCCN(CC)CCCNC(=O)c1nn(C)c2c1CSc1ccccc1-2`, -0.263%.
In the case of `CCc1cc2c(cc3c(=O)n(CC(=O)N4CCN(c5cc(Cl)ccc5C)CC4)nc(CC)n32)s1` it was -2.18%; in that of `Cc1csc(CN(C)C(=O)CC2C(=O)NCCN2CC(C)(C)C)n1` (centres undefined), 44.2% (active); in that of `CCOc1cc(C2C(C(=O)Nc3ccc(OC)cc3)=C(C)Nc3nc(SC)nn32)ccc1O` (centres undefined), -5.28%.
With `Cc1csc(SCC(=O)Nc2sccc2C#N)n1`, the enhancement is -4.36%.
Take `N#Cc1ccccc1Cn1cnc2nc3c(cc2c1=O)CCCC3`: the enhancement is 2.65%.
In the case of `Cc1nc2nc(NCc3cccc(Br)c3)[nH]n2c(=O)c1Cc1ccccc1`, the enhancement is 2.4%.
As for `Cc1ccc2nc(CN3CCN(S(=O)(=O)c4ccc(C)c(C)c4)CC3)oc2c1`, the enhancement was 0.582%.
The value for `CC(C)C(=O)N1CCN(c2nc(-c3ccccc3)c3c(c2C#N)CC(C)(C)OC3)CC1` was -1.59%; that for `CC(C(=O)N(C)CC(=O)Nc1ccccc1C(F)(F)F)N1C(=O)c2ccccc2C1=O` (centres undefined) was 35.3% (active); that for `CN(C)S(=O)(=O)c1ccc(C(=O)N(Cc2cccnc2)c2nc3c(F)cc(F)cc3s2)cc1` was -9.57%.
In the case of `CCCCN(C(=O)C(CCSC)N1C(=O)c2ccccc2C1=O)c1c(N)n(CCC)c(=O)[nH]c1=O` (centres undefined), the enhancement is -0.146%.
In the case of `COc1ccc(N=Nc2c(-c3ccc(OC)cc3)[nH]oc2=O)cc1` it was 5.67%; in that of `Cc1ccc(Cn2c(CCCNC(=O)C3CCCCC3)nc3ccccc32)cc1`, -17%; in that of `CSCC(=O)N1CCCC(C(=O)c2cc(F)ccc2F)C1` (centres undefined), -3.7%.
In the case of `CCOC(=O)c1c(-c2ccc(OC)cc2)oc2ccc(OCc3ccc(C(=O)OC)cc3)cc12` it was -1.96%; in that of `C[N+](C)(C)CCNC(=O)c1cc[n+](Cc2ccccc2)c(/C=N/O)c1`, 40.4% (active); in that of `CC(C)(C)n1c(=O)[nH]c2c(c1=O)CCC2`, -6.6%.
Regarding `CCOc1ccc(C2C(C(=O)Nc3ccc(Cl)cc3)=C(C)Nc3nc(C(F)(F)F)nn32)cc1` (centres undefined), the enhancement is 10.8%.
Consider `CCc1ccc(NC(=O)N2CCN(C(=O)c3nsc4ccccc34)CC2)cc1`, for which the enhancement was -4.71%.

For the origin of these results see PubChem BioAssay AID493056 (National Center for Advancing Translational Sciences (NCATS), 2011).
